± gives the standard deviation of the averaged measurements.

Assay in all cases: relative enzymatic activity vs untreated control (fraction); higher = less inhibition
Details in all cases: 100 µM; incubation time: 2 h at 37 C

One experiment relates to DNA gyrase. As for the experimental part: (§1)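 In vitro enzymatic inhibition assays (ProFoldin kits) for 12 purified essential E. coli enzymes or complexes, each treated with 218 active antibacterial compounds at 100 µM for 2 h at 37°C. Read-outs were fluorescence or absorbance (phosphate detection, dye binding), converted to activity via standard curves and expressed relative to untreated DMSO controls.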

For a further experiment, the target named is DNA helicase (UniProt P0ACB1). Here is the method: as §1
Sequence of DNA helicase (P0ACB1 whole entry): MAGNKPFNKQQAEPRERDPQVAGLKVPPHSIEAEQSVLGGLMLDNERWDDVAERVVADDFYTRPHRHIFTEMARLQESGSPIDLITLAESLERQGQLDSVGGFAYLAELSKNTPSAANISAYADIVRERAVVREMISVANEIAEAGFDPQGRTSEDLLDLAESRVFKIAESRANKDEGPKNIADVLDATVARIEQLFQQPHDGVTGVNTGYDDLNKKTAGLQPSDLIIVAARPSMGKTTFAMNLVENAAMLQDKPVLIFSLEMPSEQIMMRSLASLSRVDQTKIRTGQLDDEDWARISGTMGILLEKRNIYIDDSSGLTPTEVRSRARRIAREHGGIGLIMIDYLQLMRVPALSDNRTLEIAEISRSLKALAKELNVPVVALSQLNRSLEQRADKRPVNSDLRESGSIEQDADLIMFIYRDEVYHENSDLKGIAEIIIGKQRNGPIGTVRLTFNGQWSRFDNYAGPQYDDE
A further experiment concerns the target DNA ligase (UniProt B1XA82). As for the experimental part: as §1
The target of a further experiment is DNA polymerase (UniProt P10443). Here is the method: as §1
Sequence of DNA polymerase (P10443 whole entry): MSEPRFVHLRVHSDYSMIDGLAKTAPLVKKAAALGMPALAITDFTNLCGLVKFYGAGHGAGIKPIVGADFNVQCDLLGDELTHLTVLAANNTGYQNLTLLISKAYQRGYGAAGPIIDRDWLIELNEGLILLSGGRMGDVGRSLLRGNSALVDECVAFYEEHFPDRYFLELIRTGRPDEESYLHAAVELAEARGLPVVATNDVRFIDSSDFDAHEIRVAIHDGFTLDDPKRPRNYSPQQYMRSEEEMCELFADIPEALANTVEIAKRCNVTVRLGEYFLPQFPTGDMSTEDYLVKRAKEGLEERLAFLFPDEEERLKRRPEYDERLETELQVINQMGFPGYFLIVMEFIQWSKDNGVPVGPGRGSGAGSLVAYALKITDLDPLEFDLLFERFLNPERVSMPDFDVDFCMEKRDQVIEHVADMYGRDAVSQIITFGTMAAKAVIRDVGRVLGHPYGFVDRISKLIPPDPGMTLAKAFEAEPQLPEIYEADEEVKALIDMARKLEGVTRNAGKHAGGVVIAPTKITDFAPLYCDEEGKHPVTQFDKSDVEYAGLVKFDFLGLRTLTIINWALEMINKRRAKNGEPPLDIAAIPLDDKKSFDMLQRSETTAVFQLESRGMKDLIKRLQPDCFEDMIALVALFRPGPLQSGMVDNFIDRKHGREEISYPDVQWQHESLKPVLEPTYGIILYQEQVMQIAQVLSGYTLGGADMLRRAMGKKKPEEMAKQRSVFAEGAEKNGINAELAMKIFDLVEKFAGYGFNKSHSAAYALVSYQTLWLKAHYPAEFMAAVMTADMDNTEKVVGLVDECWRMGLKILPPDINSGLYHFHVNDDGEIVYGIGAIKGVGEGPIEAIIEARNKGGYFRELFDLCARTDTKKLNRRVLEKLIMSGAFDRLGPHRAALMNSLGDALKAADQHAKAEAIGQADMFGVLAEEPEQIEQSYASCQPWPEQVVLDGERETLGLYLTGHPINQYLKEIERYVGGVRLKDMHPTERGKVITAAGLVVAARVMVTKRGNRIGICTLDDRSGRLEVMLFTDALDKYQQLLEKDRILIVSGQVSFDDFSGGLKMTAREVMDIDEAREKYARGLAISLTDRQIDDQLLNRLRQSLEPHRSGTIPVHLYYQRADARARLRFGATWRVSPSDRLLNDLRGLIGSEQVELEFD
The target in another experiment is DNA primase (UniProt P0ABS7). Here is the method: as §1
Sequence of DNA primase (P0ABS7 whole entry): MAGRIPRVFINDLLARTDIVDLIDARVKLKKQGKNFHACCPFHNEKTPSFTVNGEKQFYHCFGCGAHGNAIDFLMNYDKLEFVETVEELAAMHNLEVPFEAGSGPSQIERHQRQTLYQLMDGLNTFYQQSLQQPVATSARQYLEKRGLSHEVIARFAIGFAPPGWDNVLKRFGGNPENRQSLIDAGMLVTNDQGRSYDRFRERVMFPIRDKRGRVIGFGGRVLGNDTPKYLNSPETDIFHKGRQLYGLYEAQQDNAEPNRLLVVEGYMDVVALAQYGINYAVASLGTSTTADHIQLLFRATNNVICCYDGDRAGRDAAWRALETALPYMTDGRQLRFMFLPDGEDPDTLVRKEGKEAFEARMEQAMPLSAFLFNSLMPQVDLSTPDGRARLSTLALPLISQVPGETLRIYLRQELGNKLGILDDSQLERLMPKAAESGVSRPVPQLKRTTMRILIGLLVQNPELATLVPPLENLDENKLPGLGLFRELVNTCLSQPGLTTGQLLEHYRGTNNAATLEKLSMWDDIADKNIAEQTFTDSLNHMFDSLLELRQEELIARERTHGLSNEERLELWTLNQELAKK
A further experiment deals with GlmU (UniProt A7ZTU1). As for the experimental part:
as §1

The target of another experiment is Guanlyate kinase (UniProt Q0TBG1). Here is the method:
as §1

A further experiment addresses MurA (UniProt Q3YX52). As for the experimental part:
as §1

The next experiment addresses T1, MurD (UniProt P14900).
T1 sequence (whole entry): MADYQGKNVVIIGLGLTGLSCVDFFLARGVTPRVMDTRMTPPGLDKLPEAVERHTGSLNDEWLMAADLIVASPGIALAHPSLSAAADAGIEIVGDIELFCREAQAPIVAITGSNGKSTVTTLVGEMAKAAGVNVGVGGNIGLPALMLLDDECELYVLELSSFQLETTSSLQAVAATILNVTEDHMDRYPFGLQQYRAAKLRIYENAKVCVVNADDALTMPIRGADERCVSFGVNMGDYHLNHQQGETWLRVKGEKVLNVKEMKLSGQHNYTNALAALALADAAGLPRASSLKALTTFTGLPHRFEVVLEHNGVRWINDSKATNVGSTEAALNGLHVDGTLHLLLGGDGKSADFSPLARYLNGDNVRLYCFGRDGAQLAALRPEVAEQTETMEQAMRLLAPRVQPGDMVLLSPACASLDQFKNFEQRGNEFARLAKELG
As for the experimental part:
as §1

Another experiment addresses T2, MurF (UniProt P11880).
T2 sequence (whole entry): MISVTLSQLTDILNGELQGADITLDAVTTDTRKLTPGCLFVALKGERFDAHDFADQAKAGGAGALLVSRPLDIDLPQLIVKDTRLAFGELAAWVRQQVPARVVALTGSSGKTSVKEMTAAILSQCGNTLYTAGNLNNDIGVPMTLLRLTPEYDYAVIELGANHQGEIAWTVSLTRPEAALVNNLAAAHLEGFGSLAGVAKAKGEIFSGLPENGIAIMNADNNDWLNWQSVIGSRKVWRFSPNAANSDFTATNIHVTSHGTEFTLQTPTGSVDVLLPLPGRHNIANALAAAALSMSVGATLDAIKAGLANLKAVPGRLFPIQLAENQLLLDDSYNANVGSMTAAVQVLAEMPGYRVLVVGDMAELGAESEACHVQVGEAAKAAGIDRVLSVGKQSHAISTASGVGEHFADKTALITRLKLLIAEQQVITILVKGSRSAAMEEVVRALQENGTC
Here is the method: as §1

A further experiment relates to RNA polymerase. As for the experimental part: as §1

Sequence of DNA ligase (B1XA82 whole entry): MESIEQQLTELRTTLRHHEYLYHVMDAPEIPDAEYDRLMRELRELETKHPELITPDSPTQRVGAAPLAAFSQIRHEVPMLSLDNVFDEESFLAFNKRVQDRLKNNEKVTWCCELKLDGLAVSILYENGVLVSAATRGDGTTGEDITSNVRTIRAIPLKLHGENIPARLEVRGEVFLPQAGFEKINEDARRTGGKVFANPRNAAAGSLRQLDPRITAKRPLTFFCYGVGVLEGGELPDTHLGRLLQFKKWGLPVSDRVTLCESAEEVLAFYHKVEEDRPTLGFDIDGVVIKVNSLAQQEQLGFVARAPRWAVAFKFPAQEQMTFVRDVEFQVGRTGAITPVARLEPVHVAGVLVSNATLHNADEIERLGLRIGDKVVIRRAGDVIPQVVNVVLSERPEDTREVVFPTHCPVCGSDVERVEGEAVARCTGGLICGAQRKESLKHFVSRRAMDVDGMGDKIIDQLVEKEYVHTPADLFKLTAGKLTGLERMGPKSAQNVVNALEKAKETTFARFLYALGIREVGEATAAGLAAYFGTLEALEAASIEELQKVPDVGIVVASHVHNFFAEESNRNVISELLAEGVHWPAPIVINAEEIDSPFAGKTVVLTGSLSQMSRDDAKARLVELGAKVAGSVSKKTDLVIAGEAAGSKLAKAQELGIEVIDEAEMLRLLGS
Sequence of GlmU (A7ZTU1 whole entry, looked up): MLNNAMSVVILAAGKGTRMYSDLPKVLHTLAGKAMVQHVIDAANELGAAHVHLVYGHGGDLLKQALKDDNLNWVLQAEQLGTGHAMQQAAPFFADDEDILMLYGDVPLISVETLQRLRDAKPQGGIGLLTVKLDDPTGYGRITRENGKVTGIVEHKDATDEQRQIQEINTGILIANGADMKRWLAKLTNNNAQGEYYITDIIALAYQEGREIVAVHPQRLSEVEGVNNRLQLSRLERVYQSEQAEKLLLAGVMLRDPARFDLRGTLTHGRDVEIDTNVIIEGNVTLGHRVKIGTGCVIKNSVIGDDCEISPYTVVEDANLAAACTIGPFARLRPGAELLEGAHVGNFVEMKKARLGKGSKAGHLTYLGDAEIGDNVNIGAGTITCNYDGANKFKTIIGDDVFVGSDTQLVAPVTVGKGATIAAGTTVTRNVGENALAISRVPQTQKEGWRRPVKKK
Sequence of Guanlyate kinase (Q0TBG1 whole entry): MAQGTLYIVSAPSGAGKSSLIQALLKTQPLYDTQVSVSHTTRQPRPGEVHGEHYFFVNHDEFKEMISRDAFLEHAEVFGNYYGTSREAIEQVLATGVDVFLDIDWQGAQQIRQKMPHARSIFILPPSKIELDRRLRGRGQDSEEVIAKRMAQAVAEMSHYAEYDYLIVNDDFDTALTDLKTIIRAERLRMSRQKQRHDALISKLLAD
Sequence of MurA (Q3YX52 whole entry): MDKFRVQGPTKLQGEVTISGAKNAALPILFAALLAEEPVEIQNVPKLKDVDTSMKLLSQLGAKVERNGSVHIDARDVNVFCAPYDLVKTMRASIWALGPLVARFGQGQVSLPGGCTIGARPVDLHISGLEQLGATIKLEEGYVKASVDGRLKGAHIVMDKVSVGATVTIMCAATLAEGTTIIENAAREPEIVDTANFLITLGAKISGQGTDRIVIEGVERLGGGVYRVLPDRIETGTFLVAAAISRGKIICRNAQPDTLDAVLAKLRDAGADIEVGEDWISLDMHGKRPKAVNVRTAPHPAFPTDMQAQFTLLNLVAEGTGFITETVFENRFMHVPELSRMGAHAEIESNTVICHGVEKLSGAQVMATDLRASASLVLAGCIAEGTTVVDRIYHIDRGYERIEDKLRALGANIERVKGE

As to `CON=C1CN(c2nc3c(cc2F)c(=O)c(C(=O)O)cn3C2CC2)CC1CN.CS(=O)(=O)O` (stereo not drawn), the relative enzymatic activity came out at 0.058 ± 0.082 in the experiment with DNA gyrase; 0.479 ± 0.14 in the experiment with DNA helicase; 1.09 ± 0.24 with DNA ligase; 1.26 ± 0.31 in the experiment with DNA polymerase; 0.805 ± 0.059 with DNA primase; 0.919 ± 0.027 with GlmU. Moreover, the relative enzymatic activity was 0.856 ± 0.23 with Guanlyate kinase; 0.4853 ± 0.00068 in the experiment with MurA; 0.503 ± 0.35 with MurD; 0.919 ± 0.19 with MurF; 0.88 ± 0.012 with RNA polymerase.

As to `Oc1c(Cl)cc(Cl)c(Cl)c1Cc1c(O)c(Cl)cc(Cl)c1Cl`, the relative enzymatic activity was 0.191 ± 0.12 with DNA gyrase; 0.06883 ± 0.00038 with DNA helicase; 0.514 ± 0.1 with DNA ligase; 0.222 ± 0.019 with DNA polymerase; 0.436 ± 0.0013 with DNA primase; 1.07 ± 0.11 with GlmU. Further, the relative enzymatic activity was determined as 0.162 ± 0.0089 with Guanlyate kinase; 0.899 ± 0.6 in the experiment with MurA; 1.25 ± 0.89 with MurD; 0.446 ± 0.1 with MurF; 0.293 ± 0.0084 in the experiment on RNA polymerase.

As to `O=c1[nH]cc(F)c(=O)[nH]1`, the relative enzymatic activity turned out to be 0.73 ± 0.39 in the experiment with DNA gyrase; 0.568 ± 0.12 with DNA helicase; 0.9871 ± 0.0093 with DNA ligase; 0.593 ± 0.47 in the experiment with DNA polymerase; 0.852 ± 0.023 in the experiment with DNA primase; 0.981 ± 0.051 with GlmU. Moreover, the relative enzymatic activity worked out at 0.86 ± 0.071 with Guanlyate kinase; 0.673 ± 0.18 in the experiment with MurA; 0.572 ± 0.36 with MurD; 0.972 ± 0.2 with MurF; 0.688 ± 0.065 with RNA polymerase.

On to `CCCCCCCCCCCCCCCC[N+](C)(C)Cc1ccccc1.[Cl-]`, for which the relative enzymatic activity in the experiment on DNA gyrase amounted to 0.3954 ± 0.003; with DNA helicase it was 0.0157 ± 0.00047; in the experiment with DNA ligase, 0.183 ± 0.12; with DNA polymerase it was 0.0334 ± 0.0085; with DNA primase, 0.27 ± 0.0085; with GlmU it was 0.115 ± 0.0013. The relative enzymatic activity with Guanlyate kinase amounted to 0.0243 ± 0.0088; in the experiment with MurA it was 0.032 ± 0.0013; with MurD it was 0.0872 ± 0.0094; with MurF, 0.156 ± 0.061; in the experiment with RNA polymerase, 0.133 ± 0.018.

For `CC1(C)SC2C(N3C(=O)C(c4ccccc4)NC3(C)C)C(=O)N2C1C(=O)[O-].[K+]` (stereo not drawn), the relative enzymatic activity was found to be 1.14 ± 0.073 with DNA gyrase; 0.458 ± 0.13 in the experiment with DNA helicase; 1.67 ± 0.9 in the experiment with DNA ligase; 1.36 ± 0.37 with DNA polymerase; 0.776 ± 0.26 with DNA primase; 0.948 ± 0.043 with GlmU. Further, the relative enzymatic activity in the experiment with Guanlyate kinase turned out to be 1.13 ± 0.1; with MurA it was 0.219 ± 0.028; in the experiment with MurD, 0.563 ± 0.37; in the experiment with MurF, 0.945 ± 0.14; in the experiment on RNA polymerase it was 0.90251 ± 0.00052.

For `Nc1c2ccccc2nc2ccccc12`, the relative enzymatic activity in the experiment with DNA gyrase is 0.766 ± 0.37; in the experiment with DNA helicase it was 0.595 ± 0.097; with DNA ligase, 0.519 ± 0.092; in the experiment with DNA polymerase, 1.01 ± 0.28; with DNA primase it was 0.573 ± 0.14; in the experiment with GlmU it was 0.933 ± 0.059. Moreover, the relative enzymatic activity with Guanlyate kinase came out at 0.3108 ± 0.001; with MurA, 0.74 ± 0.14; with MurD it was 0.589 ± 0.38; with MurF it was 0.94 ± 0.25; with RNA polymerase it was 0.505 ± 0.016.

Regarding `CCC1OC(=O)C(C)C(OC2CC(C)(OC)C(O)C(C)O2)C(C)C(OC2OC(C)CC(N(C)C)C2O)C(C)(O)CC(C)CN(C)C(C)C(O)C1(C)O` (stereo not drawn), the relative enzymatic activity with DNA gyrase came out at 1.09 ± 0.048; in the experiment with DNA helicase, 0.601 ± 0.15; in the experiment with DNA ligase it was 1.06 ± 0.2; in the experiment with DNA polymerase, 1.11 ± 0.15; in the experiment with DNA primase, 0.712 ± 0.2; with GlmU, 1.09 ± 0.14. Moreover, the relative enzymatic activity came to 1.04 ± 0.034 with Guanlyate kinase; 0.766 ± 0.061 with MurA; 0.572 ± 0.39 with MurD; 0.964 ± 0.17 in the experiment with MurF; 0.843 ± 0.027 in the experiment on RNA polymerase.

As to `Nc1nc(C(=CCC(=O)O)C(=O)NC2C(=O)N3C(C(=O)O)=CCSC23)cs1` (stereo not drawn), the relative enzymatic activity in the experiment with DNA gyrase is 0.16 ± 0.14; with DNA helicase, 0.257 ± 0.0059; with DNA ligase it was 1.1 ± 0.24; with DNA polymerase, 0.742 ± 0.27; with DNA primase, 0.682 ± 0.082; in the experiment with GlmU, 0.934 ± 0.01. For the same molecule, the relative enzymatic activity is 0.901 ± 0.03 with Guanlyate kinase; 0.0583 ± 0.02 with MurA; 0.575 ± 0.39 in the experiment with MurD; 0.958 ± 0.24 in the experiment with MurF; 0.292 ± 0.037 in the experiment with RNA polymerase.

With `O=C1OCCN1N=Cc1ccc([N+](=O)[O-])o1`, the relative enzymatic activity with DNA gyrase was determined as 1.13 ± 0.099; in the experiment with DNA helicase, 0.454 ± 0.088; with DNA ligase, 1.02 ± 0.015; with DNA polymerase, 1.35 ± 0.37; with DNA primase, 0.747 ± 0.22; in the experiment with GlmU it was 0.974 ± 0.017. Also, the relative enzymatic activity with Guanlyate kinase came to 1.01 ± 0.042; in the experiment with MurA, 0.649 ± 0.12; in the experiment with MurD it was 0.565 ± 0.37; with MurF, 0.947 ± 0.16; in the experiment on RNA polymerase, 0.941 ± 0.097.

`CC[C@@H](C)CCCCC(=O)N[C@@H](CCN)C(=O)N[C@H](C(=O)N[C@@H](CCN)C(=O)N[C@H]1CCNC(=O)[C@H]([C@@H](C)O)NC(=O)[C@H](CCN)NC(=O)[C@H](CCN)NC(=O)[C@H](CC(C)C)NC(=O)[C@@H](Cc2ccccc2)NC(=O)[C@@H](CCN)NC1=O)[C@@H](C)O`: the relative enzymatic activity in the experiment with DNA gyrase amounted to 1.66 ± 0.37; in the experiment with DNA helicase it was 0.0939 ± 0.022; in the experiment with DNA ligase, 0.701 ± 0.47; with DNA polymerase it was 0.34 ± 0.059; with DNA primase, 0.616 ± 0.13; with GlmU, 1.11 ± 0.016. Moreover, the relative enzymatic activity was 0.449 ± 0.055 with Guanlyate kinase; 0.646 ± 0.21 with MurA; 0.674 ± 0.44 with MurD; 0.991 ± 0.22 with MurF; 0.46 ± 0.03 with RNA polymerase.

Consider `Cn1nnnc1SCC1=C(C(=O)[O-])N2C(=O)C(NC(=O)C(O)c3ccccc3)C2SC1.[Na+]` (stereo not drawn), for which the relative enzymatic activity came out at 0.841 ± 0.26 in the experiment on DNA gyrase; 0.638 ± 0.12 in the experiment with DNA helicase; 1.42 ± 0.27 in the experiment with DNA ligase; 1.19 ± 0.25 with DNA polymerase; 0.689 ± 0.18 in the experiment with DNA primase; 1.16 ± 0.18 with GlmU. The relative enzymatic activity came out at 0.942 ± 0.17 with Guanlyate kinase; 0.0762 ± 0.016 with MurA; 0.636 ± 0.44 in the experiment with MurD; 0.988 ± 0.21 with MurF; 1.16 ± 0.45 in the experiment on RNA polymerase.

In the case of `CC(=O)OCC1=C(C(=O)[O-])N2C(=O)C(NC(=O)Cc3cccs3)C2SC1.[Na+]` (stereo not drawn), the relative enzymatic activity in the experiment on DNA gyrase turned out to be 0.626 ± 0.6; in the experiment with DNA helicase, 0.395 ± 0.012; with DNA ligase, 1.26 ± 0.12; with DNA polymerase it was 1.09 ± 0.26; in the experiment with DNA primase, 0.713 ± 0.036; in the experiment with GlmU it was 1 ± 0.084. Also, the relative enzymatic activity with Guanlyate kinase was 0.974 ± 0.057; in the experiment with MurA, 0.0754 ± 0.023; with MurD it was 0.597 ± 0.38; with MurF it was 0.958 ± 0.23; with RNA polymerase, 0.622 ± 0.13.

For the molecule `COC12C(COC(N)=O)C3=C(C(=O)C(C)=C(N)C3=O)N1CC1NC12` (stereo not drawn), the relative enzymatic activity in the experiment on DNA gyrase was 1.01 ± 0.063; with DNA helicase, 0.964 ± 0.15; in the experiment with DNA ligase it was 1.03 ± 0.025; in the experiment with DNA polymerase, 1.31 ± 0.47; with DNA primase, 0.728 ± 0.2; with GlmU, 1.02 ± 0.018. Further, the relative enzymatic activity was 1.05 ± 0.032 with Guanlyate kinase; 0.264 ± 0.12 in the experiment with MurA; 0.589 ± 0.41 with MurD; 1.01 ± 0.23 with MurF; 0.882 ± 0.01 in the experiment with RNA polymerase.

Values taken from the supplement of paper PMC9446081.
